M1 antag: human M1 muscarinic receptor antagonists, primary screen, CHO-K1 cells, Fluo-8 calcium fluorescence, 1536-well; Muscarinic acetylcholine receptor M1 (Homo sapiens), P11229; CHO-K1 hM1, ACh EC80 antagonist; AID 588852, 2011; inhibition, % at 3 µM; actives 1.3% (n = 360,000);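 active = percent inhibition above its own plate's cutoff, namely the mean of that plate's compound wells plus 3 SD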;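 note: peak over basal fluorescence ratio during 140 s after agonist addition; 0% = ACh EC80 plus DMSO and 100% = DMSO alone without agonist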
Target sequence (P11229 whole entry, looked up): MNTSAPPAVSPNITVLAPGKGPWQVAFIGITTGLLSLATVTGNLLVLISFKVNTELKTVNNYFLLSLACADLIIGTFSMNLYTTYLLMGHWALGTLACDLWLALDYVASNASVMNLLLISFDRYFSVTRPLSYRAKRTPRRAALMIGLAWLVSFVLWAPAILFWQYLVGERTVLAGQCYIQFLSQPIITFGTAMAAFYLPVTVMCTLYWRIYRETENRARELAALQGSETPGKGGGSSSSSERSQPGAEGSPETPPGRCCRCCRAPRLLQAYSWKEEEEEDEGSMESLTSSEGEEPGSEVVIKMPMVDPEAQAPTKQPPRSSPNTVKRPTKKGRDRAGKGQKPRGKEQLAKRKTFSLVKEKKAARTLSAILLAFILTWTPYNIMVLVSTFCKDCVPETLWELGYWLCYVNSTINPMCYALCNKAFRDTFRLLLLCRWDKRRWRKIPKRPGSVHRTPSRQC
CHRM1 agonist: human M1 muscarinic receptor agonists, primary screen, Fluo-8 calcium fluorescence, CHO-K1 cells, HTS | activation, % at 3 µM | actives 0.33% (n = 360,000) | CHO-K1 hM1, agonist mode; 0% DMSO, 100% acetylcholine EC100 | AID 588814, 2011;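 active = activation above the run's mean compound activation plus 3 SD, cut at about 16% in these data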;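 note: peak over basal fluorescence ratio within a 140 s kinetic read after compound addition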
M1 PAM: human M1 muscarinic receptor positive allosteric modulators, primary screen, CHO-K1 cells, Fluo-8 calcium fluorescence, 1536-well; CHO-K1 hM1, ACh EC20; 0% = ACh EC20, 100% = maximal ACh; activation, % at 3 µM; actives 0.088% (n = 360,000); AID 588819, 2011; in the data active = activation above about 19%, passing the limit was not always enough
CHO-K1 Ca PAM: nonselective calcium activators in parental CHO-K1 cells, primary screen, counter-screen for M1 PAM project, cell-based, Fluo-8 calcium fluorescence, full deck, 1536-well; activation, % at 3 µM; actives 0.02% (n = 360,000); ATP EC20; 0% at ATP EC20, 100% at ATP max;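 active = activation above the run cutoff, the mean activation of all test compounds plus 3 SD, cut at about 40% in these data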;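 note: peak over basal fluorescence ratio in a 140 s read after ATP addition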
CHO-K1 Ca ag: counter-screen for M1 agonists: effect in parental CHO-K1 cells; Fluo-8 calcium fluorescence; scaled to maximal ATP response, vehicle zero; activation, % at 3 µM; actives 0.48% (n = 360,000); AID 602248, 2012; in the data active = activation above about 15%;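 note: untransfected CHO-K1 host cells lacking M1 receptor as counterscreen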
CHO-K1 Ca antag: M1 antagonist counterscreen hit in parental CHO-K1 cells; ATP-induced calcium, Fluo-8 fluorescence; inhibition, % at 3 µM; actives 0.6% (n = 360,000);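 active = inhibition above a per-plate cutoff, the plate's mean sample inhibition plus 3 SD, cut at about 24% in these data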;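 note: 0% = DMSO plus EC80 ATP and 100% = DMSO alone without ATP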
Starred values were filed as active, the others as inactive; . = no result given. A selection: hits, their analogues and other compounds. The true share with any hit is near 2.3%.

SMILES	M1 antag	CHRM1 agonist	M1 PAM	CHO-K1 Ca PAM	CHO-K1 Ca ag	CHO-K1 Ca antag
CN(C)S(=O)(=O)c1ccc(NC(=O)CN2C(=O)NC3(CCCC3)C2=O)cc1	-9.6	-6.2	8.8	2.8	1.2	-20.7
CCOC(=O)c1c(C)[nH]c(C(=O)CN2C(=O)NC(C)(c3ccc(C)cc3)C2=O)c1C (stereo unspecified)	1.9	21.9*	12.7	28.1	18.9*	1.7
Cc1cccc(NC(=O)CSc2nc3ccccc3c(=O)n2C)c1C	33.3*	1.6	-20.1	-8.7	11.6	15.1
COc1ccc(NS(=O)(=O)c2ccc(NS(=O)(=O)c3cccs3)cc2)cc1	-5.3	-1.1	4.1	-0.3	1.2	-18.1
COc1ccc(CCN2C(=O)CCC2(C)c2nnnn2-c2ccc3c(c2)OCCO3)cc1OC (stereo unspecified)	.	.	.	17.8	4.3	-28.2
Cc1cccc(N2CC(O)(c3cccs3)[N+]3=C2CCCC3)c1C (stereo unspecified)	37.0*	-5.3	-16.6	-0.5	5.7	7.5
Cc1cc(N2CCN(c3ccccc3)CC2)nc2ccccc12	8.3	-3.4	-8.1	21.8	23.9*	-10.1
COc1ccccc1C1CCN(Cc2ccc(C)cc2)CC1	-8.7	-4.7	2.8	18.3	18.1*	-3.9
COCCCNc1ccn2nc(-c3cccc(OCc4ccccc4)c3)cc2n1	26.8*	-1.3	-11.4	-3.7	2.1	9.1
Cc1cc(NC(=O)COC(=O)c2n[nH]c3ccccc23)no1	-1.3	-0.8	0.8	-8.1	0.3	28.9*
O=C(c1ccco1)N1CCN(c2ccc(Cl)c(Cl)c2)CC1	33.1*	-2.6	-13.8	-14.6	5.8	26.2*
CC(=O)c1c(C)[nH]c(C(=O)Nc2cccc(C(F)(F)F)c2)c1C	24.7*	3.2	-15.6	-11.2	18.4*	3.5
Cc1ccc(NN2C(=O)C=C(c3ccc(Cl)cc3)C2=O)cc1	29.3	7.2	-1.5	4.5	4.7	30.6*
O=C(NN1CCOCC1)c1cc(-c2ccc(Cl)c(Cl)c2)nc2ccccc12	-0.4	-4.2	5.6	5.1	-0.2	2.2
COc1ccc(CN(C)C(=O)c2cc(-c3ccccc3)nc3ccc(C)cc23)c(OC)c1OC	31.1	-1.5	-8.7	-11.1	17.7*	19.3
CCCNC(=O)c1cc(C2CCCCN2C(=O)OCCF)on1 (stereo unspecified)	-12.2	-7.6	10.2	17.7	1.1	-10.1
Cc1ccccc1NC(=O)CNC(=O)c1ccc(C(F)(F)F)cc1	1.2	6.0	1.6	-11.9	0.1	2.8
Cc1ccc(NC(=O)c2cc([N+](=O)[O-])ccc2N2CCCC2)cc1	6.0	-2.8	-1.8	16.6	16.9*	1.4
Cc1cccc(CN2CCCC(C(=O)c3ccc4c5c(cccc35)CC4)C2)n1 (stereo unspecified)	94.5*	-4.0	-21.6	14.9	2.5	-9.6
O=C(/C=C/c1ccccc1)Nc1ccc(N2CCCCC2)cc1	-10.8	-4.0	5.5	-8.8	0.5	10.8
CCN(CC)S(=O)(=O)c1cc(C(=O)NCCN2CCOCC2)ccc1Cl	-2.0	-4.4	0.5	-11.5	0.2	-8.7
O=[N+]([O-])c1cccc(COc2ccc(CN3CCOCC3)cc2)c1	48.8*	-3.7	-26.1	15.8	2.0	-12.8
O=C(O)c1c(-c2ccccc2)c2oc3ccccc3c2[nH]c1=O	7.3	-2.2	-3.8	-5.2	0.1	28.9*
COc1ccc(N(CC(=O)N2c3ccccc3CC2C)S(=O)(=O)c2c(C)nn(C)c2C)cc1 (stereo unspecified)	28.1*	-6.5	-9.7	-4.5	5.6	18.4
Cc1ccc(S(=O)(=O)N(c2nc(N(C)C)nc(N(C)C)n2)n2cnnc2)cc1	-22.0	-4.1	2.0	5.4	-0.1	-18.2
SMILES	M1 antag	CHRM1 agonist	M1 PAM	CHO-K1 Ca PAM	CHO-K1 Ca ag	CHO-K1 Ca antag
Cc1ncc(CN2CCCC(C(=O)Nc3ccc(-c4cscn4)cc3)C2)cn1 (stereo unspecified)	-12.7	0.6	10.0	2.3	0.4	2.0
O=C(Nc1ccc(F)c(Cl)c1)c1ccccc1NC(=O)C1CCCCC1C(=O)O (stereo unspecified)	19.3	-1.6	-10.0	-6.9	0.3	25.6*
COc1ccc(Br)cc1/C=N/NC(=O)CN1CCN(Cc2ccccc2)CC1	-16.0	-7.3	10.6	14.1	0.1	-8.9
CCC(CC)c1nnc(NC(=O)COc2ccc3c(c2)OCO3)s1	4.8	9.0	-2.5	17.7	20.4*	-6.5
C[C@@H](NC(=O)c1cc2c([nH]c3ccccc32)c(-c2ccccc2)n1)C(=O)O	-2.3	0.3	2.9	-1.5	0.0	-12.7
Cc1cc(CSc2ccccc2)ccc1NC(=O)c1ccc(C)c([N+](=O)[O-])c1	-11.7	-6.8	11.7	12.2	0.0	-6.8
Cc1ccc(-n2nnnc2CNC(=O)c2ccc(Br)o2)cc1C	-3.3	-3.4	2.6	4.8	0.5	-15.3
C=CCC[C@H](CCCCC)OC(=O)/C=C/[C@@H](O)[C@H](O)C[C@H](O)CC=C	.	.	.	17.1	0.3	-14.8
COc1cccc(-c2ccc3nccn3c2)c1	22.9	-8.9	-8.9	-14.1	0.1	28.4*
Fc1ccc(CCNC(=S)Nc2ccc(F)c(Cl)c2)cc1	4.3	-7.7	-17.6	-1.9	14.5	25.3*
Cc1cc(NC(=O)c2ccccc2)ccc1NC(=O)Cc1ccccc1	-14.8	-0.7	10.2	11.6	1.4	-8.9
Cc1cc(C)cc(CN2CCC(Oc3ccc(C(=O)N4CCCC4)cc3)CC2)c1	8.6	-4.2	-8.9	8.8	2.1	-23.6
CCOC(=O)c1c(C)[nH]c(C(=O)COC(=O)c2ccc(N3CCCC3=O)cc2)c1C	-11.8	-2.2	7.4	-7.3	-0.3	26.8*
CC(C)(C)Nc1c([N+](=O)[O-])c(=O)sc2ccccc12	-9.4	-3.1	11.9	18.3	0.3	-1.0
COc1cccc(NS(=O)(=O)c2ccc3c(c2)CCN3C(C)=O)c1	20.0	-6.0	-13.9	-18.3	13.9	8.1

Bioassay records as filed in PubChem BioAssay.
